Results taken from PubChem BioAssay (Tox21).
Inconclusive results are not listed. Where a call stands in place of a potency, no number is given. The source made the active and inactive calls. Unless noted, the call rests on the fitted dose curve; in most records, active means well fitted curve in the direction sought with a large enough effect in the repeat runs; inconclusive means weak or mixed curves; inactive means no such curve, though single readings can be large; an effect the other way counts as inactive or inconclusive.

How the values were obtained:
[1] = qHTS assay to identify small molecule agonists of the NFkB signaling pathway - cell viability counter screen (AID 1159515; calls by dose curve; further: series mostly up to about 61 µM; nearly all actives have a fitted effect of over 55% in size)
How it was run: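 Using the same wells as the NFkB reporter read, ME-180 NFkB-bla cells given compounds for 5 hr were assessed for viability via CellTiter-Glo, with luminescence taken after a 30 min room-temperature incubation.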

[2] = qHTS assay to identify small molecule agonists of the endoplasmic reticulum stress response signaling pathway (AID 1159516; active means well fitted activation curve with a large enough effect in the signal ratio in the repeat runs, not every such curve was filed as active; the % refers to the signal ratio; further: potency means the concentration at half of the fitted maximal effect)
How it was run: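 An ESRE-bla HeLa cell assay: compounds were pin-transferred from DMSO onto overnight-plated cells and left 5 hr at 37 C. Substrate was then loaded for 2 hr at room temperature before reading fluorescence at 460 nm and 530 nm.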

[3] = qHTS assay to identify small molecule agonists of the endoplasmic reticulum stress response signaling pathway - cell viability counter screen (AID 1159517; calls by dose curve;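 further: HeLa cells carrying an ER stress response element beta-lactamase reporter; series mostly up to about 61 µM; nearly all actives have a fitted effect of over 50% in size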)
How it was run: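 Cells, HeLa ESRE-bla; density, 1,500/well; dosing, 5 hr at 37 C, 5% CO2; readout, CellTiter-Glo luminescence after 30 min RT.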

[4] = qHTS assay to identify small molecule antagonists of the retinoid-related orphan receptor gamma (ROR-gamma) signaling pathway - cell viability counter screen (AID 1159520); further: nearly all actives have a fitted effect of over 50% in size
How it was run: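 Cytotoxicity was read from cellular ATP (CellTiter-Glo luminescence) after 16 hr at 37 C with 1 uM doxycycline induction. The inducer was added 2 hr after compound transfer to Tet-on ROR gamma CHO cells.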

[5] = qHTS assay to identify small molecule agonists of the AP-1 signaling pathway - cell viability counter screen (AID 1159525; calls by dose curve; further: nearly all actives have a fitted effect of over 55% in size)
How it was run: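 Luminescent ATP readout (Cell Titer Glo, 30 min RT), normalised to DMSO and tetra n-octyl ammonium bromide controls. Cells were ME-180 AP-1-bla in 0.5% dialyzed FBS Opti-MEM, with a 5 h, 37 °C compound exposure.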

[6] = target: Retinoic acid receptor RXR-alpha (Homo sapiens) (UniProt P19793); experiment: qHTS assay to identify small molecule agonists of the RXR signaling pathway (AID 1159527; calls by dose curve; further: nearly all actives have a fitted effect of over 35% in size; further: potency means the concentration at half of the fitted maximal effect)
Retinoic acid receptor RXR-alpha (Homo sapiens), sequence (P19793 whole entry, looked up): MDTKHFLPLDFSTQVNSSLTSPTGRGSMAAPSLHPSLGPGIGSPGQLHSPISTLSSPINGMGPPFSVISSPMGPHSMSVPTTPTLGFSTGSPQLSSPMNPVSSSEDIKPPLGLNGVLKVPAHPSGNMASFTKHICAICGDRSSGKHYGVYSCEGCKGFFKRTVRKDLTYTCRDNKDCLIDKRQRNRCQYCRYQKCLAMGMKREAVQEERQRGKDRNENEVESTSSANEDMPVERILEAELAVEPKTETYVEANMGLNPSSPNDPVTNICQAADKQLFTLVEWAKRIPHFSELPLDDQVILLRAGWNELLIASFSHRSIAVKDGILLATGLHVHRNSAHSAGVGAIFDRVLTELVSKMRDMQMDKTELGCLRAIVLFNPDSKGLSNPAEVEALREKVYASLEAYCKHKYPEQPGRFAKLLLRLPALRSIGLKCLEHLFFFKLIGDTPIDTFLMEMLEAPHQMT
How it was run: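 GeneBLAzer RXR-alpha-UAS-bla HEK 293T cells in 2% charcoal-stripped FBS medium were exposed to compounds for 16 hr at 37 C in agonist mode. Beta-lactamase reporter read as 460/530 nm FRET ratio after 2 hr substrate loading.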

[7] = qHTS assay to identify small molecule antagonists of the retinoid acid receptor (RAR) signaling pathway - cell viability counter screen (AID 1159551); further: nearly all actives have a fitted effect of over 35% in size
How it was run: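 Retinol-stimulated (1 uM final) C3RL4 cells, compound 6 h, 37 C; readout CellTiter-Glo luminescence (ATP) after 30 min RT incubation.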

[8] = qHTS assay to identify small molecule antagonists of the retinoic acid receptor (RAR) signaling pathway (AID 1159552; further: nearly all actives have a fitted effect of over 50% in size)
How it was run: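 Retinol signaling pathway inhibitors screened in C3RL4 RARE-luciferase reporter cells seeded overnight at 37 C, then compounds added with 1 uM (final) retinol as pathway substrate. After 6 hr at 37 C, luciferase luminescence read after 30 min at room temperature.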

[9] = qHTS assay to identify small molecule agonists of the retinoic acid receptor (RAR) signaling pathway (AID 1159553)
How it was run: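 Reporter readout comes from luciferase under RARE control in C3RL4 cells; compound exposure lasts 6 hr at 37 C in 5% CO2, and luminescence is recorded following a 30 min room-temperature incubation with reagent.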

[10] = qHTS assay to identify small molecule antagonists of the estrogen related receptor (ERR) signaling pathway from Tox21 library - cell viability counter screen (AID 1224834); further: nearly all actives have a fitted effect of over 30% in size; further: potency means the concentration at half of the fitted maximal effect
How it was run: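 After 17.5 h of compound exposure at 37 C, ERR cells are incubated with CellTiter-Fluor for 30 min and fluorescence intensity serves as the viability measure.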

[11] = target: Luciferin 4-monooxygenase (Photinus pyralis) (UniProt P08659); experiment: qHTS assay to identify small molecule inhibitors of firefly luciferase (AID 1224835); further: nearly all actives have a fitted effect of over 25% in size; further: potency means the concentration at half of the fitted maximal effect
Luciferin 4-monooxygenase (Photinus pyralis), sequence (P08659 whole entry, looked up): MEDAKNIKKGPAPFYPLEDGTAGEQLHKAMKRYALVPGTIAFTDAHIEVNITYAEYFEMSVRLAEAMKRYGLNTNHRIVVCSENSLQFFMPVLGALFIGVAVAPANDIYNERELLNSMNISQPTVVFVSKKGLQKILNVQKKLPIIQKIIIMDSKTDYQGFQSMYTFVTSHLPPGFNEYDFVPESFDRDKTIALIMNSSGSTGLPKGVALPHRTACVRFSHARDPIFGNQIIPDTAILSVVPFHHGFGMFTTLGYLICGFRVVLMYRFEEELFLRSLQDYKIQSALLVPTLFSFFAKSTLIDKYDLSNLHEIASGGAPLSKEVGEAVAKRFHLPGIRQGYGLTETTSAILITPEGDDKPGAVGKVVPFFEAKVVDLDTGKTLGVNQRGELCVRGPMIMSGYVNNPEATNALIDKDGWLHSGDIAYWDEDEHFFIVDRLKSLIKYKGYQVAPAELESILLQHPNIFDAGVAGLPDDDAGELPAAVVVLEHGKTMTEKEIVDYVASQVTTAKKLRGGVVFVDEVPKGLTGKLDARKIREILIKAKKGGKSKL
How it was run: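 Inhibition of purified Photinus luciferase is measured by luminescence. Substrate levels (D-luciferin, ATP) sit at their KM values. Each compound is tested in a concentration series.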

[12] = qHTS assay to identify small molecule agonists of the constitutive androstane receptor (CAR) signaling pathway - cell viability counter screen (AID 1224836); further: series mostly up to about 92 µM; nearly all actives have a fitted effect of over 45% in size
How it was run: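 HepG2 cells stably carrying hCAR and a CYP2B6-2.2kb reporter; 15-concentration compounds plus PK11195 (final 0.75 uM), 23 hr at 37 C/5% CO2. Viability read by CellTiter-Fluor fluorescence.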

[13] = qHTS assay to identify small molecule agonists of the AP-1 signaling pathway (AID 1159526; calls by dose curve)
[14] = qHTS assay to identify small molecule agonists of the RXR signaling pathway - cell viability counter screen (AID 1159529); further: nearly all actives have a fitted effect of over 50% in size; further: potency means the concentration at half of the fitted maximal effect
How it was run: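 RXR-alpha-UAS-bla HEK 293T cells in medium with 2% charcoal-stripped FBS were pre-incubated 5 hr, then compound-treated 16 hr at 37 C. Viability was read by CellTiter-Glo luminescence in the same wells as the beta-lactamase assay, with tetraoctyl ammonium bromide as positive control.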

C[C@@H](C1=C(CCN(C)C)Cc2ccccc21)c1ccccn1
Potency [1]: inactive
Potency [2]: inactive
outcome [3]: inactive
Potency [4]: inactive
Potency [5]: inactive
Potency [6]: inactive
Potency [7]: inactive
Potency [8]: inactive
Potency [9]: inactive
Potency [10]: inactive
Potency [11]: inactive
Potency [12]: inactive

CCCCOC(=O)c1ccccc1C(=O)OCC(CC)CCCC (configuration not stated)
Potency [1]: inactive
Potency [2]: inactive
outcome [3]: inactive
Potency [4]: inactive
Potency [5]: inactive
Potency [7]: inactive
Potency [10]: inactive
Potency [11]: inactive
Potency [12]: inactive

CCCCCCc1ccc(N)cc1
Potency [1]: inactive
Potency [2]: inactive
outcome [3]: inactive
Potency [4]: inactive
Potency [5]: inactive
Potency [13]: inactive
Potency [7]: inactive
Potency [8]: inactive
Potency [12]: inactive

CCOC(=O)CC(C)C
Potency [1]: inactive
Potency [2]: inactive
outcome [3]: inactive
Potency [4]: inactive
Potency [5]: inactive
Potency [13]: inactive
Potency [14]: inactive
Potency [7]: inactive
Potency [11]: inactive
Potency [12]: inactive

Cc1ccc(C(C)c2ccc(C)c(C)c2)cc1C
Potency [1]: inactive
Potency [2]: inactive
outcome [3]: inactive
Potency [4]: inactive
Potency [5]: inactive
Potency [13]: inactive
Potency [7]: inactive
Potency [9]: inactive
Potency [10]: inactive
Potency [11]: inactive

CCCCCCCCCC=O
Potency [1]: inactive
Potency [2]: inactive
outcome [3]: inactive
Potency [4]: inactive
Potency [5]: inactive
Potency [13]: inactive
Potency [14]: inactive
Potency [7]: inactive
Potency [10]: inactive
Potency [11]: inactive
Potency [12]: inactive

CCOC(=O)[C@H](CCc1ccccc1)N[C@H]1CCc2ccccc2N(CC(=O)O)C1=O
Potency [1]: inactive
Potency [2]: 21.3 µM (active)
outcome [3]: inactive
Potency [4]: inactive
Potency [5]: inactive
Potency [6]: inactive
Potency [7]: inactive
Potency [10]: 26.6 µM (active)
Potency [11]: inactive
Potency [12]: inactive

NCCCOCCOCCOCCCN
Potency [1]: inactive
Potency [2]: inactive
outcome [3]: inactive
Potency [4]: inactive
Potency [5]: inactive
Potency [13]: inactive
Potency [6]: 43.6 µM (active)
Potency [7]: inactive
Potency [9]: inactive
Potency [10]: inactive
Potency [11]: inactive
Potency [12]: inactive

CC(C)CCCC(C)CCO (configuration not stated)
Potency [1]: inactive
Potency [2]: inactive
outcome [3]: inactive
Potency [4]: inactive
Potency [5]: inactive
Potency [13]: inactive
Potency [14]: inactive
Potency [7]: inactive
Potency [8]: inactive
Potency [10]: inactive
Potency [11]: inactive
Potency [12]: inactive

Nc1nc(N)c2nc(CNc3ccc(C(=O)N[C@@H](CCC(=O)O)C(=O)O)cc3)cnc2n1
Potency [1]: inactive
Potency [2]: 51.3 µM (active)
outcome [3]: inactive
Potency [4]: inactive
Potency [5]: inactive
Potency [13]: inactive
Potency [14]: inactive
Potency [7]: inactive
Potency [8]: inactive
Potency [9]: inactive
Potency [11]: inactive
Potency [12]: inactive

CCCc1ccccc1
Potency [1]: inactive
Potency [2]: inactive
outcome [3]: inactive
Potency [4]: inactive
Potency [13]: inactive
Potency [14]: inactive
Potency [8]: inactive
Potency [9]: inactive
Potency [10]: inactive
Potency [11]: inactive
Potency [12]: inactive

CCCCC(CC)COCCCN (configuration not stated)
Potency [1]: inactive
Potency [2]: inactive
outcome [3]: inactive
Potency [4]: inactive
Potency [5]: inactive
Potency [7]: inactive
Potency [8]: inactive
Potency [9]: inactive
Potency [10]: inactive
Potency [11]: inactive
Potency [12]: inactive

Cc1cccc(C(C)(C)C)c1O
Potency [1]: inactive
Potency [2]: inactive
outcome [3]: inactive
Potency [4]: inactive
Potency [5]: inactive
Potency [6]: inactive
Potency [14]: inactive
Potency [7]: inactive
Potency [8]: inactive
Potency [9]: inactive
Potency [10]: inactive
Potency [11]: inactive
Potency [12]: inactive

CCCCCCCCCCCCC(=O)O
Potency [1]: inactive
Potency [2]: inactive
outcome [3]: inactive
Potency [4]: inactive
Potency [5]: inactive
Potency [13]: inactive
Potency [14]: 24.6 µM (active)
Potency [7]: inactive
Potency [8]: inactive
Potency [9]: inactive
Potency [10]: inactive
Potency [11]: 63.5 µM (active)

CC[C@H](C)[C@H](N)C(=O)O
Potency [1]: inactive
Potency [2]: inactive
outcome [3]: inactive
Potency [4]: inactive
Potency [13]: inactive
Potency [6]: inactive
Potency [10]: inactive
Potency [11]: inactive
Potency [12]: inactive

Cc1ccc(O)c([C@H](CCN(C(C)C)C(C)C)c2ccccc2)c1
Potency [1]: inactive
Potency [2]: inactive
outcome [3]: inactive
Potency [4]: inactive
Potency [5]: inactive
Potency [6]: inactive
Potency [7]: inactive
Potency [9]: inactive
Potency [11]: inactive
Potency [12]: inactive

Cc1ccccc1N=Nc1ccc(N=Nc2c(O)ccc3ccccc23)c(C)c1
Potency [1]: inactive
Potency [2]: inactive
outcome [3]: inactive
Potency [4]: inactive
Potency [5]: inactive
Potency [13]: inactive
Potency [14]: inactive
Potency [10]: inactive
Potency [12]: inactive

O=C(O)C(c1ccc(Cl)cc1)c1ccc(Cl)cc1
Potency [1]: inactive
Potency [2]: inactive
outcome [3]: inactive
Potency [4]: inactive
Potency [5]: inactive
Potency [13]: inactive
Potency [14]: inactive
Potency [7]: inactive
Potency [8]: inactive
Potency [9]: inactive
Potency [10]: inactive
Potency [11]: inactive
Potency [12]: inactive

N#Cc1c(F)cccc1F
Potency [1]: inactive
Potency [2]: inactive
outcome [3]: inactive
Potency [4]: inactive
Potency [5]: inactive
Potency [13]: inactive
Potency [14]: inactive
Potency [7]: inactive
Potency [9]: inactive
Potency [10]: inactive
Potency [11]: inactive
Potency [12]: inactive
